These results are taken from PubChem BioAssay (EPA / NIEHS).

Active and inactive are the calls of the source. How the source made its calls: active means hit-call score of the fitted dose curve at least 0.9, where 1 is the maximum; inactive means score below 0.9.

A word on the AC50: it is the concentration giving half of the maximal activity seen.

Read-out in test [1]: Tumor necrosis factor receptor superfamily member 6 (Homo sapiens) (UniProt P25445)
Briefly: LTEA_HepaRG_FAS: Life Technologies and Expression Analysis (LTEA) Assay for Fas cell surface death receptor (FAS) using HepaRG (AID 2283447). To be noted: mRNA level, 48 h; actives raise or lower the signal. The gist of the method: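 Differentiated human HepaRG cells, pre-cultured 48 h, were exposed in duplicate for 48 h to 8-point half-log concentrations (top 100 uM, 0.5% DMSO) in serum-free induction medium; FAS mRNA measured by qRT-PCR, normalized to ACTB/GAPDH/POLR2A, bidirectional fit versus DMSO.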

Read-out in test [2]: Fatty acid synthase (Homo sapiens) (UniProt P49327)
As to the kind of experiment: LTEA_HepaRG_FASN: Life Technologies and Expression Analysis (LTEA) Assay for Fatty Acid Synthase (FASN) using HepaRG (AID 2283448). To be noted: mRNA level, 48 h; actives raise or lower the signal. An outline of the steps: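 Transcript-level assay: HepaRG liver cells are treated for 48 h across an eight-point range topping at 100 uM, and FASN mRNA, normalized to three housekeeping genes, is compared with DMSO controls in both directions.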

Read-out in test [3]: Cyclin D2 (CCND2), CCND2 (gene 894)
As to the kind of experiment: LTEA_HepaRG_CCND2: Life Technologies and Expression Analysis (LTEA) Assay for Cyclin D2 (CCND2) using HepaRG (AID 2283449).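 Further: CCND2 transcript measured by TaqMan qRT-PCR and normalised to three housekeeping genes.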 As to conditions: mRNA level, 48 h; actives raise or lower the signal. The gist of the method: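 Differentiated human HepaRG cells were exposed for 48 h in serum-free induction medium to eight half-log concentrations topping at 100 uM (0.5% DMSO vehicle). CCND2 mRNA was quantified by TaqMan qRT-PCR, normalised to ACTB, GAPDH and POLR2A, and fitted bidirectionally against DMSO.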

Read-out in test [4]: Cyclin Dependent Kinase Inhibitor 1A (CDKN1A), CDKN1A (gene 1026)
As to the kind of experiment: LTEA_HepaRG_CDKN1A: Life Technologies and Expression Analysis (LTEA) Assay for Cyclin Dependent Kinase Inhibitor 1A (CDKN1A) using HepaRG (AID 2283450). As to conditions: mRNA level, 48 h; actives raise or lower the signal. An outline of the steps:
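HepaRG, 48 h dosing, 8-pt half-log series from 100 uM top, 0.5% DMSO vehicle, duplicates. Readout: TaqMan qRT-PCR of CDKN1A transcript, housekeeping-normalized (ACTB, GAPDH, POLR2A). Up/down curve fit relative to DMSO.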

Read-out in test [5]: Cyclin D1 (CCND1), CCND1 (gene 595)
Briefly: LTEA_HepaRG_CCND1: Life Technologies and Expression Analysis (LTEA) Assay for Cyclin D1 (CCND1) using HepaRG (AID 2283451). To be noted: mRNA level, 48 h; actives raise or lower the signal. The gist of the method:
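qRT-PCR (Fluidigm 96.96 array) read-out of transcript level, housekeeping-normalized (ACTB/GAPDH/POLR2A). HepaRG cells, 48 h chemical exposure, 8-point half-log series from 100 uM, 0.5% DMSO vehicle; gain or loss relative to DMSO baseline.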

Read-out in test [6]: catalase (CAT), CAT (gene 847)
As to the kind of experiment: LTEA_HepaRG_CAT: Life Technologies and Expression Analysis (LTEA) Assay for catalase (CAT) using HepaRG (AID 2283452). As to conditions: mRNA level, 48 h; actives raise or lower the signal. An outline of the steps: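 Differentiated HepaRG cells in serum-free induction medium were dosed 48 h in duplicate, eight half-log concentrations from 100 uM in 0.5% DMSO. Transcript measured by TaqMan qRT-PCR, normalised to ACTB/GAPDH/POLR2A, fitted bidirectionally against DMSO.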

Read-out in test [7]: flavin-containing dimethylaniline monooxygenases 3 (FMO3), FMO3 (gene 2328)
Briefly: LTEA_HepaRG_FMO3: Life Technologies and Expression Analysis (LTEA) Assay for flavin-containing dimethylaniline monooxygenases 3 (FMO3) using HepaRG (AID 2283453). As to conditions: mRNA level, 48 h; actives raise or lower the signal. An outline of the steps: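 HepaRG, 48 h exposure, 8-pt half-log series from 100 uM, 0.5% DMSO vehicle, duplicates; FMO3 transcript by Fluidigm TaqMan qRT-PCR, housekeeping-normalized; gain/loss fit vs DMSO.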

Read-out in test [8]: Cytochrome P450 (CYP1A1), CYP1A1 (gene 1543)
As to the kind of experiment: LTEA_HepaRG_CYP1A1: Life Technologies and Expression Analysis (LTEA) Assay for Cytochrome P450 (CYP1A1) using HepaRG (AID 2283454). As to conditions: mRNA level, 48 h; actives raise or lower the signal. An outline of the steps:
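qRT-PCR read-out: CYP1A1 transcript normalized to three housekeeping genes, fitted bidirectionally against 0.5% DMSO vehicle baseline. Human HepaRG cells, 48 h chemical exposure, 8-point half-log series topping at 100 uM.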

Read-out in test [9]: CFLAR gene, CFLAR (gene 8837)
Briefly: LTEA_HepaRG_CFLAR: Life Technologies and Expression Analysis (LTEA) Assay for CFLAR gene using HepaRG (AID 2283455). To be noted: mRNA level, 48 h; actives raise or lower the signal. The gist of the method:
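HepaRG cells were plated for 48 h, switched to serum-free induction medium, then exposed in duplicate for 48 h to 8 concentrations (top 100 uM, half-log steps, 0.5% DMSO). CFLAR mRNA was measured by qRT-PCR, normalized to ACTB, GAPDH and POLR2A.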

Read-out in test [10]: Forkhead box O1 (FOXO1), FOXO1 (gene 2308)
As to the kind of experiment: LTEA_HepaRG_FOXO1: Life Technologies and Expression Analysis (LTEA) Assay for Forkhead box O1 (FOXO1) using HepaRG (AID 2283456). To be noted: mRNA level, 48 h; actives raise or lower the signal. The gist of the method: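 Differentiated human HepaRG cells in serum-free induction medium were exposed in duplicate for 48 h to eight half-log concentrations (top 100 uM, 0.5% DMSO). FOXO1 mRNA was measured by TaqMan qRT-PCR, normalised to ACTB, GAPDH and POLR2A, and fitted bidirectionally against DMSO.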

Test [11] is described as follows: CEETOX_H295R_TESTO: CeeTox H295R High-throughput Steroidogenesis Assay for Testosterone (TESTO) (AID 2283457). To be noted: actives raise or lower the signal. The gist of the method:
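Readout: testosterone quantified by HPLC-MS/MS (C18, ESI positive) after MTBE liquid-liquid extraction of culture medium. Cells were H295R, 48 h chemical exposure per OECD 456 with modifications. Gain or loss of signal fitted relative to DMSO.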

Read-out in test [12]: growth arrest and DNA damage 45 (GADD45A), GADD45A (gene 1647)
As to the kind of experiment: LTEA_HepaRG_GADD45A: Life Technologies and Expression Analysis (LTEA) Assay for growth arrest and DNA damage 45 (GADD45A) using HepaRG (AID 2283458). As to conditions: mRNA level, 48 h; actives raise or lower the signal. The gist of the method: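 Human HepaRG liver cells are treated in duplicate for 48 h with chemicals in 0.5% DMSO, highest concentration 100 uM. Expression is read by qRT-PCR and analyzed in both directions against vehicle.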

Read-out in test [13]: Forkhead box O3 (FOXO3), FOXO3 (gene 2309)
Briefly: LTEA_HepaRG_FOXO3: Life Technologies and Expression Analysis (LTEA) Assay for Forkhead box O3 (FOXO3) using HepaRG (AID 2283459). To be noted: mRNA level, 48 h; actives raise or lower the signal. An outline of the steps: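 Differentiated human HepaRG cells in serum-free induction medium were exposed in duplicate for 48 h to eight half-log concentrations up to 100 uM in 0.5% DMSO. FOXO3 mRNA was quantified by qRT-PCR, normalized to ACTB, GAPDH and POLR2A, with bidirectional fitting versus DMSO.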

Read-out in test [14]: ABC Transporter (ABCB1), ABCB1 (gene 5243)
As to the kind of experiment: LTEA_HepaRG_ABCB1: Life Technologies and Expression Analysis (LTEA) Assay for ABC Transporter (ABCB1) using HepaRG (AID 2283460). As to conditions: mRNA level, 48 h; actives raise or lower the signal. The gist of the method:
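Differentiated human HepaRG cells, plated 48 h then switched to serum-free induction medium, were exposed in duplicate to eight half-log concentrations up to 100 uM in 0.5% DMSO for 48 h. ABCB1 mRNA was measured by TaqMan qRT-PCR, normalized to ACTB/GAPDH/POLR2A.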

Read-out in test [15]: growth arrest and DNA damage 45 (GADD45B), GADD45B (gene 4616)
Briefly: LTEA_HepaRG_GADD45B: Life Technologies and Expression Analysis (LTEA) Assay for growth arrest and DNA damage 45 (GADD45B) using HepaRG (AID 2283461). As to conditions: mRNA level, 48 h; actives raise or lower the signal. An outline of the steps:
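qRT-PCR read-out (Fluidigm TaqMan, housekeeping-normalized) of mRNA change in human HepaRG cells after 48 h chemical exposure; 8-point curve, top 100 uM, half-log steps, 0.5% DMSO vehicle; gain or loss fitted relative to DMSO baseline.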

Read-out in test [16]: ABC Transporter (ABCC3), ABCC3 (gene 8714)
Briefly: LTEA_HepaRG_ABCC3: Life Technologies and Expression Analysis (LTEA) Assay for ABC Transporter (ABCC3) using HepaRG (AID 2283462). To be noted: mRNA level, 48 h; actives raise or lower the signal. The gist of the method: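 qRT-PCR read-out of ABCC3 transcript, normalized to three housekeeping genes (ACTB, GAPDH, POLR2A), after 48 h chemical exposure of human HepaRG cells. Eight half-log concentrations, highest 100 uM, in 0.5% DMSO; gain or loss fitted relative to DMSO baseline.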

Read-out in test [17]: ABC Transporter (ABCB11), ABCB11 (gene 8647)
As to the kind of experiment: LTEA_HepaRG_ABCB11: Life Technologies and Expression Analysis (LTEA) Assay for ABC Transporter (ABCB11) using HepaRG (AID 2283463). To be noted: mRNA level, 48 h; actives raise or lower the signal. The gist of the method: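 Differentiated human HepaRG cells were exposed for 48 h in serum-free induction medium to eight half-log concentrations up to 100 uM in 0.5% DMSO. ABCB11 mRNA was quantified by qRT-PCR, normalized to ACTB, GAPDH and POLR2A, and fitted bidirectionally versus DMSO.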

Read-out in test [18]: ABC Transporter (ABCC2), ABCC2 (gene 1244)
Briefly: LTEA_HepaRG_ABCC2: Life Technologies and Expression Analysis (LTEA) Assay for ABC Transporter (ABCC2) using HepaRG (AID 2283464). As to conditions: mRNA level, 48 h; actives raise or lower the signal. The gist of the method:
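qRT-PCR (TaqMan, Fluidigm array) read-out of ABCC2 mRNA, normalized to three housekeeping genes. Differentiated HepaRG cells were treated 48 h in serum-free induction medium with 8-point half-log series from 100 uM in 0.5% DMSO; curves fitted bidirectionally relative to DMSO.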

Read-out in test [19]: Broad substrate specificity ATP-binding cassette transporter ABCG2 (Homo sapiens) (UniProt Q9UNQ0)
Briefly: LTEA_HepaRG_ABCG2: Life Technologies and Expression Analysis (LTEA) Assay for ABC Transporter (ABCG2) using HepaRG (AID 2283465). As to conditions: mRNA level, 48 h; actives raise or lower the signal. The gist of the method: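 Differentiated HepaRG cells in serum-free induction medium were exposed for 48 h, in duplicate, to eight half-log concentrations up to 100 uM in 0.5% DMSO. ABCG2 mRNA was measured by TaqMan qRT-PCR, normalized to ACTB, GAPDH and POLR2A, and fitted bidirectionally versus DMSO.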

Read-out in test [20]: ATP-citrate lyase (ACLY), ACLY (gene 47)
As to the kind of experiment: LTEA_HepaRG_ACLY: Life Technologies and Expression Analysis (LTEA) Assay for ATP-citrate lyase (ACLY) using HepaRG (AID 2283466). To be noted: mRNA level, 48 h; actives raise or lower the signal. An outline of the steps:
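Differentiated human HepaRG cells in serum-free induction medium exposed 48 h, in duplicate, to eight half-log concentrations from 100 uM top in 0.5% DMSO; ACLY mRNA measured by qRT-PCR, normalized to ACTB, GAPDH, POLR2A, fitted bidirectionally versus DMSO.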

Fatty acid synthase (Homo sapiens), sequence (P49327 whole entry, looked up): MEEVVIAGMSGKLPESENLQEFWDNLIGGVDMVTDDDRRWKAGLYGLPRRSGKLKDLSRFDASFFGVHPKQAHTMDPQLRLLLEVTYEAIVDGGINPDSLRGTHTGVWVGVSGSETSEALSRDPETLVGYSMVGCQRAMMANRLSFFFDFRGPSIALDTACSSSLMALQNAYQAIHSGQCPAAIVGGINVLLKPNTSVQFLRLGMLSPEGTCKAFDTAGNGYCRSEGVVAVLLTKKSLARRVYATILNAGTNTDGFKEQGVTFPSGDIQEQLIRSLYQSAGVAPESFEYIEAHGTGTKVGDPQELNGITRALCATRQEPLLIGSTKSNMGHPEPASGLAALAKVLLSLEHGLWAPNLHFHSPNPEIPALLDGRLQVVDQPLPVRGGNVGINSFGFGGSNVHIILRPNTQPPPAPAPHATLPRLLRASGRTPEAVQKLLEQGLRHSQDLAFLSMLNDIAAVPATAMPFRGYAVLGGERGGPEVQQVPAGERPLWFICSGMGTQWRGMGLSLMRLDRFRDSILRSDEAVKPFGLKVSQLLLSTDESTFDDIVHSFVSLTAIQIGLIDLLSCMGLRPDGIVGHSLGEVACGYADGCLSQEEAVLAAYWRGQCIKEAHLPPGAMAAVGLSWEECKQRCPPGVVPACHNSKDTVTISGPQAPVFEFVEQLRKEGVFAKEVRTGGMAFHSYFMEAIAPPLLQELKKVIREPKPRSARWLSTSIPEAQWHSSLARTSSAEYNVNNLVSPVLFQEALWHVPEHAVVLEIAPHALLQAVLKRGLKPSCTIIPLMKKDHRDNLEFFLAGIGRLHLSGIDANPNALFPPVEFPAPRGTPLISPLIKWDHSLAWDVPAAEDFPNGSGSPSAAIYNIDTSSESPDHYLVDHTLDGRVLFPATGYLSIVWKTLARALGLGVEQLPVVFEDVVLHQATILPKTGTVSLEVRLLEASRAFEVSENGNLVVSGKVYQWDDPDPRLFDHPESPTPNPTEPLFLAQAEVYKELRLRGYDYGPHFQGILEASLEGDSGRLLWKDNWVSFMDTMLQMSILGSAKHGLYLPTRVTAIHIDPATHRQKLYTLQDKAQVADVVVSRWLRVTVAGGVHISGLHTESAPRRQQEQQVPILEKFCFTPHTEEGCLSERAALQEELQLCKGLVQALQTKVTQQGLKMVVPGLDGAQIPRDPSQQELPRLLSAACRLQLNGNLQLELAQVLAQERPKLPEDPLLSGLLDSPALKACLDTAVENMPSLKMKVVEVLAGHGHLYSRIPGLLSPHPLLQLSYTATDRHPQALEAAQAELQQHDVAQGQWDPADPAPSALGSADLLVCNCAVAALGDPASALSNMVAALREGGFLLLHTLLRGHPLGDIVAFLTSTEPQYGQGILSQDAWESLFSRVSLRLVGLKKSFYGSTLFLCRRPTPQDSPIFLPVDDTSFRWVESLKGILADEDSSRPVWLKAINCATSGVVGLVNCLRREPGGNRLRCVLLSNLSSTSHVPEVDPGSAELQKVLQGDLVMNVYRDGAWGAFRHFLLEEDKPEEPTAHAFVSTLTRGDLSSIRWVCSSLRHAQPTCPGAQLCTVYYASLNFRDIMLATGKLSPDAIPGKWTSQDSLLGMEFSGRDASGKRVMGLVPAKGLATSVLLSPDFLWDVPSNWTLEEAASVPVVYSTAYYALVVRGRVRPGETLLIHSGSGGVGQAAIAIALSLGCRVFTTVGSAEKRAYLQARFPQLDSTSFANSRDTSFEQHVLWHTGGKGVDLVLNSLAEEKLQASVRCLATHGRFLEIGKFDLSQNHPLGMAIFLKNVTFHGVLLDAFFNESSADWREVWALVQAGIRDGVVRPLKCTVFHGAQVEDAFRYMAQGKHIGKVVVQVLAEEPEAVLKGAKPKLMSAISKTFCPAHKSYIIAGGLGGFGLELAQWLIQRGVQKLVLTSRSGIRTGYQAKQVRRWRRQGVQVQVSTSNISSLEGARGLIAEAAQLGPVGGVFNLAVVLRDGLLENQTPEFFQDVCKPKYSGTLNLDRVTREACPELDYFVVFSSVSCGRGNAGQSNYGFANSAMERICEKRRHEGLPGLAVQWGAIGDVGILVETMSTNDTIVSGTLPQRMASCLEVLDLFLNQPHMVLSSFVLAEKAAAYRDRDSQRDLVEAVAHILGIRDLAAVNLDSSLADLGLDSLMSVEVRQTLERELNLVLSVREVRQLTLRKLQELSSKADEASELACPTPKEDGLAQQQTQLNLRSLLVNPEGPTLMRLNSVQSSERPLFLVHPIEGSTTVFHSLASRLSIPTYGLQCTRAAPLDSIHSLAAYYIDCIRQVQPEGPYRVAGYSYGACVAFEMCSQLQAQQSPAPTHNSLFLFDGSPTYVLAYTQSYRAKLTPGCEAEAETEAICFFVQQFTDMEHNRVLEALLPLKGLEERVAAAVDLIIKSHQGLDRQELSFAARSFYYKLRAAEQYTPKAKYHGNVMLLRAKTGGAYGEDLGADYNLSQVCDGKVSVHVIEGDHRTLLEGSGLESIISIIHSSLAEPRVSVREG
Broad substrate specificity ATP-binding cassette transporter ABCG2 (Homo sapiens), sequence (Q9UNQ0 whole entry, looked up): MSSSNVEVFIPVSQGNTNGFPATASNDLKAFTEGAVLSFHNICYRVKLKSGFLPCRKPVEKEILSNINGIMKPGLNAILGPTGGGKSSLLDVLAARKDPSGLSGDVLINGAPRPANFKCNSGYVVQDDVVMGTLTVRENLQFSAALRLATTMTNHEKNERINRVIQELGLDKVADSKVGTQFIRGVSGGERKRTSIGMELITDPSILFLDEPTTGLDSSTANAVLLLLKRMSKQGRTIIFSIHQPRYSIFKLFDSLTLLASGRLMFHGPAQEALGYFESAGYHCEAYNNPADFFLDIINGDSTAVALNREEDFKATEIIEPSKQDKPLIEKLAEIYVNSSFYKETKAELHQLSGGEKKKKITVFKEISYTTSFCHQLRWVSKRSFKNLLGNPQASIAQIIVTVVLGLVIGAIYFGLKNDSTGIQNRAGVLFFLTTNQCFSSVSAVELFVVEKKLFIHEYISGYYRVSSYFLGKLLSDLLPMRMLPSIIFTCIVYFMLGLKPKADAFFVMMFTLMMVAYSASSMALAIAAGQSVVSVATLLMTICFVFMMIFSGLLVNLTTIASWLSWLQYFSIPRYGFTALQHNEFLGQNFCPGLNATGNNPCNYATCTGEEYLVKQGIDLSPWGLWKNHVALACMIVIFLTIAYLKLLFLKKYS

Regarding `CCOc1ccc2c(c1)C(C)=CC(C)(C)N2`, the molecule was classed as inactive in [1], in [2], in test [3], in test [5], in [6] and in [7]. Further, the outcome in test [9], in test [10], in [11], in test [12], in test [13] and in [15] was inactive. For the same molecule, the call in [16], in test [17], in [18] and in test [20] was inactive. Further, the AC50 in test [4] is 50 µM (active); in test [8] it was 17.5 µM (active); in test [14] it was 5.26 µM (active); in test [19], 1.02 µM (active).

With `O=C(O)CCCCC(=O)O`, the molecule was classed as inactive in [1], in test [2], in test [3], in test [4], in test [5] and in [6]. The molecule was called inactive in test [7], in [10], in [12], in test [13], in test [14] and in test [15]. Moreover, the molecule was classed as inactive in [16], in [17], in test [19] and in [20]. In test [8], the AC50 is 73.7 µM (active).

As for `C=CCc1ccc(O)c(OC)c1`, the outcome in test [1], in [2], in test [3], in [4], in test [5] and in test [6] was inactive. Also, the molecule was called inactive in test [7], in test [8], in test [9], in test [10], in test [12] and in test [13]. Also, the outcome in test [14], in test [15], in [16], in test [17], in [18] and in [19] was inactive. Also, the molecule was called inactive in [20].
